The source of these data is PubChem BioAssay (NCI).

Among the test systems are SK-MEL-2 melanoma; EKVX NSCLC; SN12C renal; UO-31 renal; TK-10 renal; ACHN renal; CAKI-1 renal; A498 renal; CCRF-CEM leukemia; RPMI-8226 leukemia; OVCAR-8 ovarian; OVCAR-5 ovarian; OVCAR-4 ovarian; SK-OV-3 ovarian; IGROV1 ovarian; OVCAR-3 ovarian; HS 578T breast; NCI/ADR-RES ovarian; MOLT-4 leukemia.
Assay in all cases: NCI-60 one-dose screen, 48 h (100 = growth as untreated, 0 = no growth, -100 = all killed)
What all share (settings): 10 µM unless noted

The panel holds about 83,000 compounds, 20% with a hit somewhere; the sample as a whole holds those more often.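 Treatment: one concentration, 48 hours, 96-well format. Scoring: percent growth, with anything below 10 considered active.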 Values without a mark were called inactive. Activity calls are given as the source filed them.

`Cc1cc(N2CCCCC2)nc(N(CCNc2ccnc3cc(Cl)ccc23)Cc2ccccn2)n1`: the growth with SK-MEL-2 melanoma is 79.9%; in the test on EKVX NSCLC, 53.7%; in the test on SN12C renal, 62.3%; with UO-31 renal, 23.7%; in the test with TK-10 renal it was 83.8%; in the test with ACHN renal, 62%. In addition, the growth with CAKI-1 renal is 54.1%; in the test with A498 renal it was 37.7%; with CCRF-CEM leukemia, 31.8%; with RPMI-8226 leukemia it was -14.7% (active); in the test with OVCAR-8 ovarian, 52.8%; in the test with OVCAR-5 ovarian it was 68.2%. Moreover, the growth is 41.6% in the test on OVCAR-4 ovarian; 60.5% with SK-OV-3 ovarian; 31% in the test with IGROV1 ovarian; 56.8% in the test with OVCAR-3 ovarian; 53.5% in the test on HS 578T breast; 50.4% with NCI/ADR-RES ovarian.
For `C=C(CNCCc1ccc(O)cc1)[C@@H]1CC[C@]2(COC3CCCCO3)CC[C@]3(C)[C@H](CC[C@@H]4[C@@]5(C)CCC(N)C(C)(C)[C@@H]5CC[C@]43C)[C@@H]12` (stereo partly drawn), the growth with SK-MEL-2 melanoma was -82.9% (active); in the test with EKVX NSCLC it was -74.6% (active); in the test with SN12C renal, -85.2% (active); in the test on UO-31 renal, -96.8% (active); in the test with TK-10 renal, -90.7% (active); in the test on ACHN renal it was -99% (active). Moreover, the growth was -91.8% (active) in the test on CAKI-1 renal; -98.7% (active) in the test with A498 renal; -64.1% (active) with CCRF-CEM leukemia; -64.9% (active) in the test with RPMI-8226 leukemia; -61.6% (active) in the test on OVCAR-8 ovarian; -90.6% (active) with OVCAR-5 ovarian. The growth in the test on OVCAR-4 ovarian was -77.5% (active); in the test on SK-OV-3 ovarian, -95.1% (active); in the test with OVCAR-3 ovarian, -87% (active); in the test on HS 578T breast, -49.5% (active); in the test on NCI/ADR-RES ovarian, -67.1% (active).
In the case of `CCN(CC)N=Nc1nn(C(=O)Nc2ccc(Cc3ccccc3)cc2)c2ccc(Cl)cc12`, the growth with SK-MEL-2 melanoma was 72.9%; in the test on EKVX NSCLC it was 47.5%; with SN12C renal, 83.1%; in the test on UO-31 renal it was 65.6%; in the test with TK-10 renal, 83.5%; in the test with ACHN renal it was 28.1%. Further, the growth in the test on CAKI-1 renal is 65.9%; in the test with A498 renal, 87.9%; in the test on CCRF-CEM leukemia, 62.5%; in the test on RPMI-8226 leukemia, 57.1%; in the test with OVCAR-8 ovarian, 69.3%; with OVCAR-5 ovarian it was 87.7%. The growth was 75.7% with OVCAR-4 ovarian; 92.2% in the test on SK-OV-3 ovarian; 88% in the test with IGROV1 ovarian; 87.6% in the test on OVCAR-3 ovarian; 91.5% with HS 578T breast; 82.1% in the test with NCI/ADR-RES ovarian.
For the compound `O=C1NN(C(=O)c2ccc(O)cc2)C(c2ccccc2)=N/C1=C\c1cn(-c2ccccc2)nc1-c1ccccc1`, the growth in the test on SK-MEL-2 melanoma was 100%; in the test on EKVX NSCLC, 102%; in the test on SN12C renal, 89.2%; with UO-31 renal, 78.6%; in the test with TK-10 renal, 84.7%; with ACHN renal, 88.4%. Besides, the growth in the test on CAKI-1 renal was 98.6%; with A498 renal, 88.8%; in the test with CCRF-CEM leukemia, 89.7%; in the test on RPMI-8226 leukemia, 90%; with OVCAR-8 ovarian it was 97.2%; in the test with OVCAR-5 ovarian, 94%. The growth in the test on OVCAR-4 ovarian is 95.3%; in the test with SK-OV-3 ovarian, 92.6%; in the test on IGROV1 ovarian, 91.5%; in the test with OVCAR-3 ovarian, 112%; in the test on HS 578T breast, 99.8%; in the test with NCI/ADR-RES ovarian, 99.7%.
As to `COC(=O)c1ccc(CSc2nnc(-c3ccncc3)o2)cc1`, the growth with SK-MEL-2 melanoma is 102%; with EKVX NSCLC, 101%; in the test with SN12C renal it was 96.2%; with UO-31 renal it was 79.7%; with TK-10 renal it was 116%; with ACHN renal, 100%. The growth in the test with CAKI-1 renal was 90.3%; with A498 renal, 120%; with CCRF-CEM leukemia, 99.3%; with RPMI-8226 leukemia, 102%; with OVCAR-8 ovarian it was 101%; in the test on OVCAR-5 ovarian, 104%. The growth in the test with OVCAR-4 ovarian is 99.5%; in the test with SK-OV-3 ovarian, 102%; in the test with IGROV1 ovarian it was 98.9%; in the test on OVCAR-3 ovarian, 112%; in the test on HS 578T breast it was 107%; in the test with NCI/ADR-RES ovarian, 104%.
On to `CCCn1nc(-c2ccccc2)c2c(-c3ccccc3)onc2c1=O`, for which the growth with SK-MEL-2 melanoma is 57.8%; with EKVX NSCLC, 78.9%; in the test with SN12C renal, 82.1%; in the test on UO-31 renal it was 68.8%; in the test on TK-10 renal, 106%; in the test on ACHN renal, 94.1%. For the same compound, the growth in the test with CAKI-1 renal was 85.9%; with A498 renal, 68.9%; with CCRF-CEM leukemia it was 68.7%; in the test on RPMI-8226 leukemia, 70.2%; with OVCAR-8 ovarian, 102%; with OVCAR-5 ovarian, 87.7%. Also, the growth is 79.7% with OVCAR-4 ovarian; 83.6% in the test on SK-OV-3 ovarian; 72.5% in the test with IGROV1 ovarian; 91.8% in the test with OVCAR-3 ovarian; 67.7% in the test on HS 578T breast; 68.5% in the test on NCI/ADR-RES ovarian.
`COc1ccc(Nc2ncc(Br)c(NCCCNC(=O)C3CCC3)n2)cc1`: the growth was 42.1% with SK-MEL-2 melanoma; 37.2% in the test with EKVX NSCLC; 27.8% in the test with SN12C renal; -19.8% (active) in the test on UO-31 renal; 5.53% (active) in the test with TK-10 renal; 19.5% with ACHN renal. Further, the growth in the test on CAKI-1 renal was 0.899% (active); in the test with A498 renal, 26.1%; in the test with CCRF-CEM leukemia, 17.2%; with MOLT-4 leukemia it was 12.1%; in the test with RPMI-8226 leukemia it was 40.1%; in the test on OVCAR-5 ovarian, 31.1%. Moreover, the growth is -0.243% (active) with OVCAR-4 ovarian; 10.6% in the test on SK-OV-3 ovarian; 14.5% in the test on IGROV1 ovarian; 31.6% with OVCAR-3 ovarian; -15.7% (active) with HS 578T breast; 47.4% in the test on NCI/ADR-RES ovarian.
Turning to `COc1ccc(/C=C(\C#N)n2nnc3cc(F)c(F)cc32)c(OC)c1OC`, the growth in the test on SK-MEL-2 melanoma is 79%; in the test on EKVX NSCLC, 72.8%; in the test with SN12C renal it was 67%; with UO-31 renal, 52.4%; with TK-10 renal, 126%; in the test on ACHN renal, 66.2%. Also, the growth in the test on CAKI-1 renal is 87.7%; in the test on A498 renal it was 91%; with CCRF-CEM leukemia it was 23.4%; in the test on RPMI-8226 leukemia, 41.6%; in the test on OVCAR-8 ovarian it was 67.6%; in the test with OVCAR-5 ovarian, 98%. The growth with OVCAR-4 ovarian is 60.6%; with SK-OV-3 ovarian, 88.6%; with IGROV1 ovarian, 68.8%; with OVCAR-3 ovarian, 58.2%; with HS 578T breast, 66.2%; with NCI/ADR-RES ovarian, 72.7%.
